Experimental findings from article PMC4336329 (PLoS ONE, 2015) are described below.

In all, about 310,000 compounds went through this assay and about 2,200 (0.71%) showed an effect of 50% or more. The effect is printed as a negative number. The sample holds strong results, similar compounds and a random draw of the others, so the mix is not that of the screen.

Sequence of human ether-à-go-go-related gene (hERG) potassium channel (Q12809 whole entry, looked up): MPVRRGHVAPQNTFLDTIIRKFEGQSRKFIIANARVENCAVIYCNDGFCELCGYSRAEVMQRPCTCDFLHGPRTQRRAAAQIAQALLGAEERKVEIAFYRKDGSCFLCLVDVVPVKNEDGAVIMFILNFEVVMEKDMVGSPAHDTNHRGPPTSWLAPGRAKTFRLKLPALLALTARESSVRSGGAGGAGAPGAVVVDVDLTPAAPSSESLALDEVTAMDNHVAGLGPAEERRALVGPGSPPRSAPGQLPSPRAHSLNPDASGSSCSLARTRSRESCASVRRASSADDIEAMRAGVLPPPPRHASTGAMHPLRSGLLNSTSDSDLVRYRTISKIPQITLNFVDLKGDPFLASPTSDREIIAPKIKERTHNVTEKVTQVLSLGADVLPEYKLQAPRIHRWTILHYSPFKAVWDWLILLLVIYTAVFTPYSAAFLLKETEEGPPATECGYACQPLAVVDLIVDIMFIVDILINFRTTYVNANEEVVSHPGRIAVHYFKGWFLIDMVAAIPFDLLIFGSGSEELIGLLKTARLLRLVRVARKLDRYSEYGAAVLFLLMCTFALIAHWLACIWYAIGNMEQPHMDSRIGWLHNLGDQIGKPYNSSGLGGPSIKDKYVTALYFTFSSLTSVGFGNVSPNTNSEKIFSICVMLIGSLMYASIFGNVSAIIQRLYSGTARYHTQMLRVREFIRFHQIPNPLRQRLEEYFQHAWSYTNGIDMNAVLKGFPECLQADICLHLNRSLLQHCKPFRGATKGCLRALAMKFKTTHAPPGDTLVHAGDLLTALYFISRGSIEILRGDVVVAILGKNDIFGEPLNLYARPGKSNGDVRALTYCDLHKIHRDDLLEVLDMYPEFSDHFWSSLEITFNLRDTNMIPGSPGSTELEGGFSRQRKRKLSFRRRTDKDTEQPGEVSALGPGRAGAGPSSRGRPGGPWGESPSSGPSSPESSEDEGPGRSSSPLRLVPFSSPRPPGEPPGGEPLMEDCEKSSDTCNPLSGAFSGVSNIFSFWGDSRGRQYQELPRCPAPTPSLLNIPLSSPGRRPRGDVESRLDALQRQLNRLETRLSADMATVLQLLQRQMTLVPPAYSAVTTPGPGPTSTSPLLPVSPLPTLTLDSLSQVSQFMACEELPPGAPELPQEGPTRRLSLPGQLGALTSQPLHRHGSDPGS

This experiment addresses human ether-à-go-go-related gene (hERG) potassium channel (human, UniProt Q12809). The experiment can be described thus: primary screen, population patch clamp on CHO cells stably expressing hERG; higher = less effect of the substance.
In the case of `O=C1NC2CCc3nc4ccccc4c(=O)n3C2=Nc2ccccc21` (stereo not drawn), the “hERG current change (%, negative = inhibition) at 1uM” value is on record as -6.24%.

`O=C(N/C(=C\c1cccs1)C(=O)N1CCOCC1)c1ccco1`: the “hERG current change (%, negative = inhibition) at 1uM” value is -2.36%.

Regarding `O=c1c2ccccc2[nH]c(=S)n1CCCN1CCN(c2ccccc2)CC1`, the “hERG current change (%, negative = inhibition) at 1uM” value came to 14%.

With `CN(CC1CCCCO1)C(=O)c1cc(COc2ccc(F)cc2Cl)on1` (stereo not drawn), the “hERG current change (%, negative = inhibition) at 1uM” value is given as -74.4%.

Turning to `O=C(NCc1ccco1)C1CCCN(S(=O)(=O)c2cc(Cl)ccc2Cl)C1` (stereo not drawn), the “hERG current change (%, negative = inhibition) at 1uM” value was 2.52%.

For `CN(Cc1cccc(-n2cccn2)c1)Cc1cn(C)nc1-c1ccccc1F`, the “hERG current change (%, negative = inhibition) at 1uM” value is recorded as 16.7%.

With `COC(=O)[C@H]1C[C@H]1[C@@H](NC(=O)c1cccnc1)c1ccccc1`, the “hERG current change (%, negative = inhibition) at 1uM” value worked out at 11.4%.

As for `CC(=O)Nc1ccc2c(c1)N(C(=O)CN(C)C)c1ccccc1CC2`, the “hERG current change (%, negative = inhibition) at 1uM” value is listed as 9.16%.

On to `CCCn1c(=N)c(C(=O)NC2CCCC2)cc2c(=O)n3cccc(C)c3nc21`, for which the “hERG current change (%, negative = inhibition) at 1uM” value was -84.1%.

Consider `O=C(c1ccco1)N1CCN(C(=O)C2CC(c3ccc(F)cc3)=NO2)CC1` (stereo not drawn), for which the “hERG current change (%, negative = inhibition) at 1uM” value was -59.7%.

On to `N#Cc1nc(COc2cccc(Cl)c2)oc1NCCN1CCOCC1`, for which the “hERG current change (%, negative = inhibition) at 1uM” value is -22.3%.

Regarding `O=C(NCCCN1CCOCC1)/C(=C/c1ccc(F)cc1)NC(=O)c1ccccc1`, the “hERG current change (%, negative = inhibition) at 1uM” value is given as -46.5%.

With `CCOc1ccc(N(CC(=O)N/N=C/c2cccnc2)S(C)(=O)=O)cc1`, the “hERG current change (%, negative = inhibition) at 1uM” value is 12.9%.

For the compound `COCCCNC(=O)C(=O)Nc1cc2c3c(c1)CCN3C(=O)CC2`, the “hERG current change (%, negative = inhibition) at 1uM” value stood at 21.5%.

`COc1ccc2oc3cc(C)[n+]([O-])c(-c4ccc(Br)cc4)c3c2c1`: the “hERG current change (%, negative = inhibition) at 1uM” value came to 4.46%.

As for `Cc1ccc2c(c1)N(C(=O)CCC(=O)NCCCN1CCN(C)CC1)CCO2`, the “hERG current change (%, negative = inhibition) at 1uM” value was determined as 7.21%.

Regarding `COc1cc2c(c(OC)c1OC)-c1c(cc(OC)c(OC)c1OC)C[C@](C)(O)[C@@H](C)C2`, the “hERG current change (%, negative = inhibition) at 1uM” value was -58.4%.

On to `CC(C)S(=O)(=O)N1CCN(c2ccnc3cc(Cl)ccc23)CC1`, for which the “hERG current change (%, negative = inhibition) at 1uM” value is reported as -55.2%.

As to `CCOc1ccc(-c2cn3ccccc3n2)cc1`, the “hERG current change (%, negative = inhibition) at 1uM” value was found to be -1.48%.

In the case of `OCCC1CN(Cc2cccc3c2OCO3)CCN1Cc1ccccc1` (stereo not drawn), the “hERG current change (%, negative = inhibition) at 1uM” value is reported as 7.11%.

Take `Cc1cccc(OCc2n(CC(=O)OC3CC(C)CCC3C(C)C)c3ccccc3[n+]2C)c1.[Cl-]` (stereo not drawn): the “hERG current change (%, negative = inhibition) at 1uM” value amounted to -12.2%.

On to `Cn1c(=O)[nH]c(=O)c2c1nc(SCC(N)=O)n2Cc1cccc(Br)c1`, for which the “hERG current change (%, negative = inhibition) at 1uM” value was 4.47%.

Take `CCOc1ccc2nc(NCCO)[nH]c2c1`: the “hERG current change (%, negative = inhibition) at 1uM” value was determined as 10.9%.

With `O=S(=O)(NCC(c1ccc2c(c1)OCO2)N1CCOCC1)c1ccc(Br)cc1` (stereo not drawn), the “hERG current change (%, negative = inhibition) at 1uM” value is 12.6%.

`CCOc1ccc(N2CC(C(=O)N3CCc4ccccc4C3)CC2=O)cc1` (stereo not drawn): the “hERG current change (%, negative = inhibition) at 1uM” value is on record as -67.1%.

For the compound `O=C(CCS(=O)(=O)Cc1ccccc1)N1CCc2ccccc2C1`, the “hERG current change (%, negative = inhibition) at 1uM” value is reported as 8.69%.

Regarding `Cl.c1ccc(N2CCN(c3nc(NCc4ccco4)c4ccccc4n3)CC2)cc1`, the “hERG current change (%, negative = inhibition) at 1uM” value is -9.89%.

Take `Cc1cc(=O)c(C(=O)O)nn1-c1ccccc1`: the “hERG current change (%, negative = inhibition) at 1uM” value is on record as 8.46%.

As for `COC(=O)/C=c1/s/c(=C(/C#N)C(=O)N2CCCCC2)n(-c2ccccc2)c1=O`, the “hERG current change (%, negative = inhibition) at 1uM” value was 9.76%.

Turning to `CCCCn1c(N)c(N(CC(C)C)C(=O)C2CCN(S(=O)(=O)c3ccc(C)cc3C)CC2)c(=O)[nH]c1=O`, the “hERG current change (%, negative = inhibition) at 1uM” value is 2.62%.

With `S=c1[nH]nc(-c2ccc(Cl)cc2)n1-c1ccc(Cl)cc1`, the “hERG current change (%, negative = inhibition) at 1uM” value is on record as 9.56%.

Turning to `CN(C)CCCN(C(=O)COc1ccccc1)c1nc2c(F)cccc2s1.Cl`, the “hERG current change (%, negative = inhibition) at 1uM” value is -55.8%.

In the case of `Cc1ccsc1C(=O)C1CCCN(Cc2ccn[nH]2)C1` (stereo not drawn), the “hERG current change (%, negative = inhibition) at 1uM” value was 9.05%.

`O=[N+]([O-])c1ccc(OCC(O)CN(CCO)CCO)cc1` (stereo not drawn): the “hERG current change (%, negative = inhibition) at 1uM” value is recorded as -16.9%.

Take `COc1ccc2c(c1OC)CN(C)CCc1cc3c(cc1C(=O)C2)OCO3`: the “hERG current change (%, negative = inhibition) at 1uM” value is given as -84%.

In the case of `CCCCN1C2=NC(c3ccccc3)CN2c2ccccc21.Cl` (stereo not drawn), the “hERG current change (%, negative = inhibition) at 1uM” value is -50.5%.

As for `Cc1ccc(NC(=O)/C=C/c2ccc([N+](=O)[O-])s2)c(C)c1`, the “hERG current change (%, negative = inhibition) at 1uM” value was 10.5%.

Take `COc1ccccc1C(=O)Nc1ccnn1C1CCN(CCC(C)c2ccc(C)o2)CC1` (stereo not drawn): the “hERG current change (%, negative = inhibition) at 1uM” value is listed as -88.2%.

For the compound `O=C(NCCCN1CCCC1)c1ccc(CS(=O)(=O)c2ccc(Cl)cc2)o1`, the “hERG current change (%, negative = inhibition) at 1uM” value was 18.1%.

On to `Cc1ccc(-c2csc(NC(=O)C3CSC4(C)CCC(=O)N34)n2)cc1` (stereo not drawn), for which the “hERG current change (%, negative = inhibition) at 1uM” value is 11.6%.

With `O=C(COc1ccc(-n2cnnn2)cc1)NCCc1ccc(F)cc1`, the “hERG current change (%, negative = inhibition) at 1uM” value is -5.74%.

Take `COc1c(C)cc(C(=O)C2CCCN(Cc3cccc4nccnc34)C2)cc1C` (stereo not drawn): the “hERG current change (%, negative = inhibition) at 1uM” value is reported as -21.2%.

In the case of `CCn1cc(CN2CCC(n3nccc3NC(=O)c3cccc(F)c3)CC2)cn1`, the “hERG current change (%, negative = inhibition) at 1uM” value turned out to be 6.11%.

Turning to `CCOC(=O)N1CCC(N2C(=O)c3ccccc3C2Nc2ccccc2)CC1` (stereo not drawn), the “hERG current change (%, negative = inhibition) at 1uM” value was found to be 6.14%.

Regarding `Fc1cccc(Cl)c1CSc1ccc2nnc(-c3ccccn3)n2n1`, the “hERG current change (%, negative = inhibition) at 1uM” value was 1.37%.

Turning to `CCn1ccnc1CN1CCCC(CO)(Cc2cccc(OC)c2)C1` (stereo not drawn), the “hERG current change (%, negative = inhibition) at 1uM” value is listed as -1.48%.

Take `Cc1cccn2c(=O)c3cc(C(=O)NCc4ccco4)c(=N)n(C4CCCC4)c3nc12`: the “hERG current change (%, negative = inhibition) at 1uM” value is given as -85.5%.

On to `Cn1ncc2nnn(-c3ccccc3)c(=O)c21`, for which the “hERG current change (%, negative = inhibition) at 1uM” value was determined as -0.008%.

For the compound `C=CCNC(=O)c1cc2c(=O)n3cc(C)ccc3nc2nc1NCC1CCCO1` (stereo not drawn), the “hERG current change (%, negative = inhibition) at 1uM” value is -82%.

`CCOC(=O)c1c(C)[nH]c(C(=O)C(C)OC(=O)c2ccc(NC(=O)CC#N)cc2)c1C` (stereo not drawn): the “hERG current change (%, negative = inhibition) at 1uM” value is 17.5%.

Consider `O=C(O)c1ccc(C[n+]2c(-c3ccccc3)csc2Nc2ccccc2)cc1.[Br-]`, for which the “hERG current change (%, negative = inhibition) at 1uM” value is 8.98%.

As for `O=C(CN1C(=O)C2CCCCN2C(=O)c2ccccc21)N1CCCc2ccccc21` (stereo not drawn), the “hERG current change (%, negative = inhibition) at 1uM” value worked out at 15.1%.

Take `CN(C)S(=O)(=O)N1CCC(Oc2cccc(C(=O)NC3CCCCC3)c2)CC1`: the “hERG current change (%, negative = inhibition) at 1uM” value turned out to be 2.87%.

For `CN(C)c1ccc(NC(=O)CN2CCC(C(=O)c3ccc(F)cc3)CC2)cc1`, the “hERG current change (%, negative = inhibition) at 1uM” value was -4.93%.

For `CCN1CCN(C(=O)/C=C/c2ccc(F)cc2)CC1`, the “hERG current change (%, negative = inhibition) at 1uM” value is recorded as -13.1%.

Regarding `COc1ccc(OC)c(NC(=O)CSc2nnc(CNC(=O)COc3ccc(Cl)cc3)o2)c1`, the “hERG current change (%, negative = inhibition) at 1uM” value was found to be 2.4%.

Take `S=C(NCc1ccncc1)Nc1ccccc1`: the “hERG current change (%, negative = inhibition) at 1uM” value is given as 7.34%.

Turning to `COc1ccc(-n2c(CNC(=O)COc3ccc(Cl)cc3)n[nH]c2=S)cc1`, the “hERG current change (%, negative = inhibition) at 1uM” value turned out to be 16.9%.

On to `COc1ccc(NC(=O)CN2CCN(S(=O)(=O)c3ccc(F)cc3)CC2)cc1Cl`, for which the “hERG current change (%, negative = inhibition) at 1uM” value was 7.03%.

Consider `COc1ccccc1C(=O)N/C(=C\c1ccc(Br)cc1)C(=O)NCCCO`, for which the “hERG current change (%, negative = inhibition) at 1uM” value is listed as -0.677%.
